Measurements published in PubChem BioAssay.
Values without a mark were called inactive. For some of these results: Entries with a potency or affinity are not part of this list. Activity calls are given as the source filed them. Unless noted, the rule behind the calls is not given here.

Key:
[1] = antimalarial activity against Dd2 strain (AID 2302;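 active = growth inhibition above 50% at the single 2 µM test dose, taken to imply half-maximal potency below 2 µM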;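 note: 0% = DMSO untreated growth and 100% = chloroquine plus artemisinin killed control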); details: P. falciparum Dd2 in RBCs, LDH growth readout, 72 h; at 2 µM; active compounds read high
[2] = HepG2 cytotoxicity, primary screen, cytotoxicity control for P. falciparum antimalarial project, cell-based, ATP luminescence (AID 2303;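 active = inhibition above 50%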;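 note: 0% = DMSO wells and 100% = digitonin-killed cells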); details: HepG2 viability, 24-48 h, at 10 µM, active compounds read high
[3] = molecular target: L-lactate dehydrogenase (Plasmodium falciparum (isolate CDC / Honduras)) (UniProt Q27743); assay: PfLDH activity inhibition – cell lysate, 3D7 strain, counter-screen for P. falciparum growth inhibition project (AID 2304);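 note: 0% = vehicle and 100% = reference inhibitor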; details: P. falciparum 3D7 crude extract, LDH APAD/NBT absorbance; at 2 µM; active compounds read high
Sequence of L-lactate dehydrogenase (Plasmodium falciparum (isolate CDC / Honduras)) (Q27743 whole entry, looked up): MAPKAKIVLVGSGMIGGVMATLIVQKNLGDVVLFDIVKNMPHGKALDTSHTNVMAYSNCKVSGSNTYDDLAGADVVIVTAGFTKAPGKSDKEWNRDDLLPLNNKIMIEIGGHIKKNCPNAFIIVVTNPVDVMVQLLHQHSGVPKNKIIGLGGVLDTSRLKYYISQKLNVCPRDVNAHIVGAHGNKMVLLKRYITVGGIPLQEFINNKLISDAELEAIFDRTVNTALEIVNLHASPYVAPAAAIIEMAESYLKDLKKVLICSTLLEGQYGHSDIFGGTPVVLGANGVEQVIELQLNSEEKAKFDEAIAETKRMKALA

[4] = inhibition of 3D7 malaria parasite growth – strain 3D7 (AID 2306);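 note: 0% = DMSO wells and 100% = chloroquine plus artemisinin control wells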; details: P. falciparum 3D7 erythrocytic growth, LDH absorbance, 72 h; at 2 µM; active compounds read high
[5] = molecular target: Calcium-dependent protein kinase 1 (Plasmodium falciparum (isolate 3D7)) (UniProt P62344); assay: PfCDPK1 kinase inhibitors, biochemical, TCAMS library (AID 1159585; cut-off not given, nearly all actives have IC50 up to about 0.98 µM;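 note: inhibitors leave more ATP so luminescence rises with inhibition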); details: recombinant PfCDPK1, Kinase-Glo ATP depletion luminescence
Sequence of Calcium-dependent protein kinase 1 (Plasmodium falciparum (isolate 3D7)) (P62344 whole entry, looked up): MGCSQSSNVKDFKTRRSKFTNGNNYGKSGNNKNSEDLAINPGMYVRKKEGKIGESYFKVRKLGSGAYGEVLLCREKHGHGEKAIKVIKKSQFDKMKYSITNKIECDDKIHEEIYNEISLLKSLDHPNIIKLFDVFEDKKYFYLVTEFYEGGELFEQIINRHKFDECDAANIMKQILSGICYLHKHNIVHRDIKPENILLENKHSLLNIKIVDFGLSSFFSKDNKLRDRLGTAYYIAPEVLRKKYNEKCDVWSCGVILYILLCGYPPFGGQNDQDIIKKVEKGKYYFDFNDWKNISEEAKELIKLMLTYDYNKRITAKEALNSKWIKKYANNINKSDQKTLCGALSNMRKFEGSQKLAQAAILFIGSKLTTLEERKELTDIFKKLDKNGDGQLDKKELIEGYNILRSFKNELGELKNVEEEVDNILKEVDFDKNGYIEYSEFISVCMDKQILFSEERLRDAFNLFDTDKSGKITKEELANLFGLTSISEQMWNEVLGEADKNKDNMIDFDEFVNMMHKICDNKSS

[6] = molecular target: Plasmodium falciparum protein kinase 6 (PK6, PF3D7_1337100) (UniProt Q8IDW1); assay: PfPK6 kinase inhibitors, biochemical, TCAMS library (AID 1159586); details: recombinant PfPK6, Kinase-Glo ATP depletion luminescence
Sequence of Plasmodium falciparum protein kinase 6 (PK6, PF3D7_1337100) (Q8IDW1 1-305): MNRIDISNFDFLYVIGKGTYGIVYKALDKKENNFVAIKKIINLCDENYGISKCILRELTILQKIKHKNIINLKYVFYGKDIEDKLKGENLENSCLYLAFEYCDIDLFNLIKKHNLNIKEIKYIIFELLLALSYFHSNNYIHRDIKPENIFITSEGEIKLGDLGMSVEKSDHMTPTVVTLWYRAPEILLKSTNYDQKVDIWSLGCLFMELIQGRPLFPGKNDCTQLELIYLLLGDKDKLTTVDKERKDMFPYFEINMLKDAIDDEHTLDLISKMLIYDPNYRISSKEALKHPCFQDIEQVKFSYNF

[7] = molecular target: Protein kinase 7 (PK7), Plasmodium falciparum 3D7 (PF3D7_0213400) (UniProt Q7YTF7); assay: inhibition of Plasmodium PK7 catalytic activity – biochemical, TCAMS antimalarial set, Kinase-Glo luminescence (AID 1159587); details: recombinant PfPK7, Kinase-Glo ATP depletion luminescence
Sequence of Protein kinase 7 (PK7), Plasmodium falciparum 3D7 (PF3D7_0213400) (Q7YTF7 1-343): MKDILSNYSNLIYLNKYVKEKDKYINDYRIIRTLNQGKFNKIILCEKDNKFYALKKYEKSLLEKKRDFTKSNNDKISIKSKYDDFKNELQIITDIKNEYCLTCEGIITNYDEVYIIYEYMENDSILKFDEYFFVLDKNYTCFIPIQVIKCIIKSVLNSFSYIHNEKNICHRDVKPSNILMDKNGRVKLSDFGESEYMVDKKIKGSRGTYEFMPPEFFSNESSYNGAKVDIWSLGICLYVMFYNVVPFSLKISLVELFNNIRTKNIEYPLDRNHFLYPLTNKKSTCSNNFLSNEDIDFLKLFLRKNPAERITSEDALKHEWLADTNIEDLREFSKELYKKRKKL

[8] = molecular target: Calcium-dependent protein kinase 4 (Plasmodium falciparum (isolate 3D7)) (UniProt Q8IBS5); assay: PfCDPK4 kinase inhibitors, biochemical, TCAMS library (AID 1159588; cut-off not given, nearly all actives have IC50 up to about 0.91 µM); details: recombinant PfCDPK4, Kinase-Glo ATP depletion luminescence
Sequence of Calcium-dependent protein kinase 4 (Plasmodium falciparum (isolate 3D7)) (Q8IBS5 whole entry, looked up): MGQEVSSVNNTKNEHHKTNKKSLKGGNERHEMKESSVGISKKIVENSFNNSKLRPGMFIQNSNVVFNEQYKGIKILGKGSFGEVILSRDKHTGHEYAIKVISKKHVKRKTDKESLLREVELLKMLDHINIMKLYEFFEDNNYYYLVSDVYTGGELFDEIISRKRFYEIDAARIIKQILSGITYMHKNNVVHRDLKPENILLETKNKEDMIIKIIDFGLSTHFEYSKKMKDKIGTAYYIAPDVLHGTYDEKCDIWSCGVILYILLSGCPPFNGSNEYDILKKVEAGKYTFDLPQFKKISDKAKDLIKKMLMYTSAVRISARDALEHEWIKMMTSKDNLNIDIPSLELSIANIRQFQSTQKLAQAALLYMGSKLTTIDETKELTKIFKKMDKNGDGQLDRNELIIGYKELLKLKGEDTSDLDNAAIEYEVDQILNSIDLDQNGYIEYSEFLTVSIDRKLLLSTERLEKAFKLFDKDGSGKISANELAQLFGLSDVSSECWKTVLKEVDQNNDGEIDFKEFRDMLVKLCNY

SMILES	growth inhibition [1]	inhibition [2]	inhibition [3]	growth inhibition [4]	outcome [5]	outcome [6]	outcome [7]	outcome [8]
CC(C)Nc1nc(NC2CCCCC2)nc(N2CCCCCCC2)n1	96% (active)	13%	2%	86% (active)	inactive	inactive	inactive	inactive
CCOC(=O)CCCCOc1c(OC)cc(Cc2cnc(N)nc2N)cc1OC	0%	-8%	5%	95% (active)	inactive	inactive	inactive	inactive
COc1ccccc1N(C)CCNc1cc(C)nc(Nc2ccccc2)n1	13%	10%	-1%	96% (active)	inactive	inactive	inactive	inactive
COc1cc(C(=O)N2CCN(C(C)C)CC2)ccc1CN(C)CCCCN1CCN(c2cccc(Cl)c2Cl)CC1	98% (active)	79% (active)	6%	101% (active)	inactive	inactive	inactive	inactive
Cc1cc(C)c(C(=O)Nc2ccc3nc(C)cc(N)c3c2)c(C)c1	14%	12%	4%	84% (active)	inactive	inactive	inactive	inactive
NCc1ccc(-c2cccc(CNC3CCN(Cc4ccccc4)CC3)c2)cc1	50% (active)	24%	-7%	100% (active)	inactive	inactive	inactive	inactive
N#Cc1ccc(C(=O)Nc2ccc(Cl)c(N3CCN(CCc4ccccc4)CC3)c2)cc1	35%	5%	5%	90% (active)	inactive	inactive	inactive	inactive
CCNc1cc(C(=O)N[C@@H](Cc2ccccc2)[C@H](O)CN[C@H]2CCc3ccccc32)cc(N2CCCC2=O)c1	99% (active)	8%	3%	98% (active)	inactive	inactive	inactive	inactive
CC[C@@]1(O)C(=O)OCc2c1cc1n(c2=O)Cc2c-1nc1cc3c(cc1c2CN1CCN(C)CC1)OCCO3	97% (active)	79% (active)	1%	98% (active)	inactive	inactive	inactive	inactive
CC(CN(C)C)C(=O)Nc1ccc(-c2csc(-c3nc4ccccc4[nH]3)c2)cc1 (stereo not drawn)	19%	28%	-4%	84% (active)	inactive	inactive	inactive	inactive
CCCCc1ccc(-c2nc(NC(=O)Nc3nc(-c4ccccc4)[nH]c3C(=O)OCC)c(C(=O)OCC)[nH]2)cc1	26%	0%	-4%	95% (active)	inactive	inactive	inactive	inactive
